The record followed here is PubChem BioAssay AID588591 (National Center for Advancing Translational Sciences (NCATS), 2011).

The campaign covered roughly 390,000 compounds. About 4,700 (1.2%) were called active. Not shown: some 4% with an inconclusive outcome. Calls come from the whole dose curve; as a rule, active = well fitted inhibition curve with a large enough effect; inconclusive = small, poorly fitted or top-dose-only effect, or another doubt; inactive = no such curve, though single readings can be large or run the other way. Shown is part of a subset that was picked to be rich in actives.
% is set by controls: 0 for no effect and ±100 for the full control effect; potency is the fitted concentration of half-maximal effect.

The target in this assay is DNA polymerase eta (Homo sapiens) (UniProt Q9Y253). Kind of assay: qHTS for Inhibitors of Polymerase Eta. The settings on record: recombinant Pol eta, fluorescent DNA replication assay; series mostly up to 114 µM; activity change, negative = inhibition: at the top concentration. Put shortly: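 Fluorescent replication assay: 50 nM final substrate added after a 15 min room-temperature compound preincubation with 10 nM enzyme. Signal taken at 0 min and again at 10 min.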
Sequence of DNA polymerase eta (Homo sapiens) (Q9Y253 whole entry, looked up): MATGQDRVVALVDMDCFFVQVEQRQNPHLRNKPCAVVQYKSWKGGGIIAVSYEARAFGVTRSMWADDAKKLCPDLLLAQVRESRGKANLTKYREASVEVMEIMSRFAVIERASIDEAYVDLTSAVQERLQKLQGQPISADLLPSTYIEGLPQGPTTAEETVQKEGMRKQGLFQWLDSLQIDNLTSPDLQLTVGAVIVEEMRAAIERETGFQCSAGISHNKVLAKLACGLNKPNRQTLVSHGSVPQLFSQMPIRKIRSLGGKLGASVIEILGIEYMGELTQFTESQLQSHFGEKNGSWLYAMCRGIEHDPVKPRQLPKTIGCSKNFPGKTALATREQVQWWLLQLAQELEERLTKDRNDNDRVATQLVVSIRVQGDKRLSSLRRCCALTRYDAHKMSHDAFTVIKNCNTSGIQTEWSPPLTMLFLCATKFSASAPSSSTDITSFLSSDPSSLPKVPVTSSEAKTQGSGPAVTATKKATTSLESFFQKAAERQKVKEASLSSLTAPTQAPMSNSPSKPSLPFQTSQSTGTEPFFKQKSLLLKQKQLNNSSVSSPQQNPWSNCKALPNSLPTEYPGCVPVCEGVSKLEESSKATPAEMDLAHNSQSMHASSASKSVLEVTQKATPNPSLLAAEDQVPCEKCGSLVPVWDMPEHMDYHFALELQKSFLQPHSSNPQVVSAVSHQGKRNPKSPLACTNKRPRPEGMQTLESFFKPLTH
A general note: qHTS replaces the single test concentration by a dilution series.
As for `CCOc1ccc(N(C)S(=O)(=O)c2cc(-c3cnc(C)o3)ccc2OC)cc1`, the “activity change, negative = inhibition” value was -6.45% (inactive).
Take `COc1cccc(-n2ccn(CC(=O)NCc3ccc(C)cc3)c(=O)c2=O)c1`: the “activity change, negative = inhibition” value is -16% (inactive).
Same read-out and setting: the same measure for `COc1ccc(Cn2ccnc2SCC(=O)NCc2ccco2)cc1`: -10% (inactive).
Consider `CCc1nc2cccnc2n1-c1ccc(CC(=O)Nc2c(C)cccc2C)cc1`, for which the “activity change, negative = inhibition” value is 14.8% (inactive).
In the case of `Cc1cccc(NC(c2cccc(F)c2)c2ccc3ccc(C)nc3c2O)n1` (centres undefined), the “activity change, negative = inhibition” value was -3.84% (inactive).
On the same count and under the same terms, as for `O=C(CSc1nc(O)c(Cc2ccccc2)c(=O)[nH]1)Nc1nc2c(s1)CCCC2`, the figure is 11.5% (inactive); as for `O=C(COC(=O)c1cc(=O)[nH]c2ccccc12)Nc1nc(-c2cccc(Br)c2)cs1`, -14.7% (inactive).
On to `Cc1cccc(NC(=O)c2ccc(F)c(S(=O)(=O)N(C)C3CCCCC3)c2)c1`, for which the “activity change, negative = inhibition” value was -19.2% (inactive).
Still for that read-out and setting: as for `CCOC(=O)c1c(SCC(=O)Nc2cccc(C)c2C)nc(=O)[nH]c1C`, the figure is -16.7% (inactive).
The same measure, in the same setting: the same measure for `CCOC(=O)c1c(C)[nH]c(C)c1S(=O)(=O)N(C)CC(=O)N1CCN(c2ccccc2)CC1`: -10.7% (inactive).
As for `Cc1ccccc1NC(=O)CN1C(=O)N/C(=C\c2cccn2-c2cccc(C(=O)O)c2)C1=O`, the Potency is 3.16 µM (active).
`COc1ccc(NC(=O)COCc2cc(-c3ccco3)on2)cc1`: the “activity change, negative = inhibition” value was 1.02% (inactive).
The same measure, in the same setting: the same measure for `Cc1cc(O)c(C(c2ccccc2)N2CCN(c3ccccc3F)CC2)c(=O)n1Cc1ccco1` (centres undefined): -20.1% (inactive).
For the molecule `COc1ccccc1OCCCn1c(-c2ccc(Cl)cc2)nc2ccccc2c1=O`, the “activity change, negative = inhibition” value is -3.89% (inactive).
For `Cc1cc(O)c(C(=O)/C=C/c2c(F)c(F)c(F)c(F)c2F)c(=O)o1`, the Potency was 35.5 µM (active).
As for `CCOC(=O)c1c(S(=O)(=O)N2CCCC(C(=O)NCc3cccc(C)c3)C2)c(C)n(C)c1C` (centres undefined), the “activity change, negative = inhibition” value is 10.5% (inactive).
`CCCCOC(=O)CSc1ncnc2sc3c(c12)CCC(C)C3` (centres undefined): the “activity change, negative = inhibition” value is -13.5% (inactive).
For `Cc1ccc(Cl)cc1NC(=O)Cc1ccc(-n2c(C)nc3cccnc32)cc1`, the “activity change, negative = inhibition” value is -11.8% (inactive).
For `O=C(NC1=CC(=O)c2ccccc2C1=O)c1ccccc1`, the Potency is 89.1 µM (active).
Consider `CC(=O)Nc1c(C)nn(-c2ccccc2)c1N1CCC(C(=O)Nc2cc(Cl)ccc2C)CC1`, for which the “activity change, negative = inhibition” value was -9.64% (inactive).
On the same count and under the same terms, as for `Cc1cc(-c2ccccc2)n2nc(-c3ccccc3)cc2n1`, the figure is -8.74% (inactive).
Consider `COCCNC(=O)Nc1ccc2nc(-c3ccco3)c(-c3ccco3)nc2c1`, for which the Potency was 2.82 µM (active).
For the molecule `COc1cc(C(=O)N2CCN(C(=O)COc3cccc(C)c3)CC2)cc(OC)c1OC`, the “activity change, negative = inhibition” value is -9.57% (inactive).
The same measure, in the same setting: as for `CCOc1ccc(NC(=O)c2c(NC(=O)Cc3ccccc3)sc3c2CCC(C)C3)cc1` (centres undefined), the figure is -4.12% (inactive); as for `Cc1ccc(C)c(Cn2c(=O)n(CCC(=O)NCc3ccc4c(c3)OCO4)c(=O)c3sccc32)c1`, -20.4% (inactive); as for `Cc1ccc(S(=O)(=O)N2CCC(C(=O)Nc3cc(C)ccc3C)CC2)cc1`, -13.8% (inactive).
For `Cc1ccn2c(=O)nc(SCC(=O)NCc3ccc(F)cc3)nc2c1`, the Potency is 28.2 µM (active).
Regarding `CCc1ccc(S(=O)(=O)Nc2cc3c(C(=O)OCc4ccccc4)c(C)oc3c3ccccc23)cc1`, the “activity change, negative = inhibition” value was -26% (inactive).
For the molecule `O=C(Nc1nnc(S(=O)(=O)N2CCCCCC2)s1)c1cccc(Br)c1`, the “activity change, negative = inhibition” value was -3.69% (inactive).
On to `COc1ccc(C(=O)Nc2nc(-c3ccc(OC)cc3)c(-c3ccc([N+](=O)[O-])cc3)s2)cc1`, for which the Potency is 79.4 µM (active).
With `Cc1nn(Cc2ccc(F)cc2)c(C)c1NC(=O)c1cc(CC(C)C)on1`, the “activity change, negative = inhibition” value is -11.3% (inactive).
For the molecule `COc1ccc(NC(=O)CCN2CCN(CCO)CC2)cc1`, the “activity change, negative = inhibition” value is -4.68% (inactive).
The same measure, in the same setting: the same measure for `Cc1csc2nc(COC(=O)c3ccc(NC(=O)COc4ccccc4F)cc3)cc(=O)n12`: 3.79% (inactive).
Take `NS(=O)(=O)c1ccc2nc(NC(=O)CS(=O)(=O)c3ccc(F)cc3)sc2c1`: the Potency is 79.4 µM (active).
For the molecule `COc1ccc(Cl)cc1NC(=O)CSc1nc(=O)[nH]c2c1CCCC2`, the “activity change, negative = inhibition” value is -10.9% (inactive).
In the case of `CCOC(=O)Cn1c(=O)n(-c2ccccc2OC)c2nc(-c3cccc(F)c3)nc(C(N)=O)c21`, the “activity change, negative = inhibition” value is -17% (inactive).
Still for that read-out and setting: as for `CCC(CC)c1nn2cc(-c3ccccc3)nc2s1`, the figure is -11.7% (inactive).
`O=c1cc2nc(-c3ccccc3)nc(SCCOc3ccc(Cl)cc3)n2[nH]1`: the “activity change, negative = inhibition” value was -10.2% (inactive).
On the same count and under the same terms, the same measure for `CC(C)c1c(O)nc(SCCOc2ccc(Cl)cc2)[nH]c1=O`: -10.8% (inactive).
The same measure, in the same setting: as for `CCCNC(=O)CCC(=O)N1Cc2ccccc2Oc2ncccc21`, the figure is -13.8% (inactive).
Still for that read-out and setting: the same measure for `CC(=O)c1ccc(N2CCN(C3C(=O)c4ccccc4N3C(C)=O)CC2)cc1` (centres undefined): -11.4% (inactive); for `COc1ccccc1C(=O)NC(=O)COC(=O)c1ccco1`: -6.22% (inactive).
In the case of `COc1ccccc1C(=O)N/C(=C/c1ccc2c(c1)OCO2)C(=O)Nc1cccc(C(=O)O)c1`, the “activity change, negative = inhibition” value was 0.0459% (inactive).
On to `ON=C1/C(=N\O)CC2(C/C1=N/O)OCCO2`, for which the Potency was 56.2 µM (active).
Regarding `CC(C)(C)C1C/C(=C/c2ccco2)C(=O)/C(=C/c2ccco2)C1` (centres undefined), the Potency was 28.2 µM (active).
Regarding `Cc1cc(=O)n2[nH]c(-c3sccc3-n3c(C)ccc3C)cc2n1`, the Potency is 22.4 µM (active).
Consider `Cc1ccc(NC(=O)Nc2sc3nc4n(c(=O)c3c2C)CCC(C)CC4)c(Cl)c1` (centres undefined), for which the “activity change, negative = inhibition” value was -21.2% (inactive).
In the case of `COc1cccc(CNC(=O)CCC(=O)N2CC3CCCN3c3ccccc32)c1` (centres undefined), the “activity change, negative = inhibition” value is 2.47% (inactive).
Turning to `CC(N)=NCc1cccc(CN)c1`, the “activity change, negative = inhibition” value is -0.748% [at 57.1 µM] (inactive).
On the same count and under the same terms, as for `COc1ccc(OCCCC(=O)Nc2nnc(C3CCCO3)s2)cc1` (centres undefined), the figure is -15.4% (inactive).
In the case of `O=C(O)c1ccc(Nc2nc(-c3ccccc3)c3cc(Br)ccc3n2)cc1`, the “activity change, negative = inhibition” value is -10.5% (inactive).
On the same count and under the same terms, as for `CCN(CC)c1ccc(NC(=O)CN2CCN(CC(=O)Nc3ccc(Cl)cc3)CC2)cc1`, the figure is -11.2% (inactive).
Regarding `CCOc1ccc(C2C(C(=O)Nc3ccc(Cl)cc3)=C(C)Nc3nc(C(F)(F)F)nn32)cc1` (centres undefined), the “activity change, negative = inhibition” value is -0.19% (inactive).
The same measure, in the same setting: the same measure for `CCc1nnc2c3ccccc3nc(N3CCN(c4ccc(C)cc4C)CC3)n12`: -12.3% (inactive); for `O=C(CCc1ccccc1)NCc1ccc2c(c1)CCN2C(=O)c1ccccc1`: -3.3% (inactive).
For the molecule `COc1cc(NC(=O)COC(=O)c2ccc([N+](=O)[O-])s2)cc(OC)c1OC`, the Potency was 50.1 µM (active).
Turning to `COc1cc(NC(=O)c2cc(C3CC3)nc3c2c(C)nn3-c2ccccc2)cc(OC)c1`, the “activity change, negative = inhibition” value is -19.4% (inactive).
Regarding `CCN(CC(=O)NCc1cccs1)C(=O)c1cccc(S(=O)(=O)Nc2ccccc2OC)c1`, the Potency entry is “inactive”.
Regarding `CCC(C)OC(=O)C(C)Oc1ccc(-c2ccccc2)cc1` (centres undefined), the “activity change, negative = inhibition” value is -10.5% (inactive).
On the same count and under the same terms, as for `Cc1ccc(-c2nn(CCC(=O)Nc3ccc(OC(F)(F)F)cc3)c(=O)c3ccccc23)cc1`, the figure is -7.49% (inactive); as for `O=C(O)CSCc1ccc(C(=O)O)o1`, -8.54% (inactive); as for `O=C(c1ccco1)N1CCN(C(=O)c2ccc(COc3ccc(F)cc3)o2)CC1`, -2.04% (inactive).
In the case of `Cc1cc(/C=C2/C(=N)N3C(=NC2=O)SN=C3S(C)(=O)=O)c(C)n1-c1ccccc1`, the Potency is 44.7 µM (active).
With `CCOC(=O)C1CCN(c2nc3c(S(=O)(=O)c4ccc(CC)cc4)nnn3c3ccc(Cl)cc23)CC1`, the “activity change, negative = inhibition” value was -18.8% (inactive).
